Test results from the supplement of paper PMC8285479.
“And” between values parts separate entries of the source, which are not always exact repeats. Equal values may be shown once. Where a name gives a salt, the structure may show the parent alone. ± gives the standard deviation of the averaged measurements. Whole data set: some 1,900 compounds, median “normalised cell viability (NPI; 0 = phenylarsine oxide control, 1 = DMSO control)” near 1, cut for the lowest 2% near 0.039. Only a selection was taken, and the lowest values are over-represented in it overall.

Tested on: NCI-H1944
Test: normalised cell viability (NPI; 0 = phenylarsine oxide control, 1 = DMSO control) (fraction of DMSO control); NCI-H1944 is a non-small cell lung cancer line; higher = more viable cells (less compound toxicity)
Settings: 6 days
[1] = glucocorticoid arm: hydrocortisone 2.75 uM co-treatment, compound 1 µM
[2] = glucocorticoid arm: hydrocortisone 2.75 uM co-treatment, compound 5 µM
[3] = glucocorticoid arm: hydrocortisone 2.75 uM pre-treated 2 days and continued, compound 1 µM
[4] = glucocorticoid arm: hydrocortisone 2.75 uM pre-treated 2 days and continued, compound 5 µM
[5] = glucocorticoid arm: vehicle, compound 1 µM
[6] = glucocorticoid arm: vehicle, compound 5 µM
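Note: CTB read-out in 384-well plates, triplicate wells, NPI normalised per plate against 1 µM phenylarsine oxide (0) and 0.1% DMSO (1) controls.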

| Compound | normalised cell viability [1] | normalised cell viability [2] | normalised cell viability [3] | normalised cell viability [4] | normalised cell viability [5] | normalised cell viability [6] |
| --- | --- | --- | --- | --- | --- | --- |
| CN(C)CCCCSC(=N)N | 1.001 ± 0.0081 | 1.01 ± 0.011 | 1.02 ± 0.026 | 1.02 ± 0.011 | 0.9953 ± 0.0064 | 0.9883 ± 0.005 |
| O=C(CCCCCCNC(=O)c1cnc(N(c2ccccc2)c2ccccc2)nc1)NO | 0.9803 ± 0.0098 | 0.922 ± 0.018 | 0.996 ± 0.021 | 0.9343 ± 0.0021 | 1.01 ± 0.01 | 0.9873 ± 0.0071 |
| O=C(CCCCCCC(=O)NO)NO [Suberoyl bis-hydroxamic acid] | 0.958 ± 0.024 | 0.833 ± 0.053 | 0.968 ± 0.021 | 0.868 ± 0.04 | 1.005 ± 0.0057 | 0.9962 ± 0.0093 |
| O=C(CCCCCCNC(=O)c1cnc(N(c2ccccc2)c2ccccc2)nc1)NO [Rocilinostat (ACY-1215)] | 0.9393 ± 0.0064 | 0.966 ± 0.011 | 0.944 ± 0.015 | 0.945 ± 0.018 | 0.9923 ± 0.0021 | 0.918 ± 0.0096 |
| NC(=S)c1ccc[n+]([C@@H]2O[C@@H](COP(=O)([O-])OP(=O)(O)OC[C@H]3O[C@@H](n4cnc5c(N)ncnc54)C(OP(=O)(O)O)[C@H]3O)C(O)C2O)c1 (stereo partly specified) [Thio-NADP sodium] | 1.013 ± 0.0058 | 1.01 ± 0.026 | 1.03 ± 0.021 | 0.998 ± 0.013 | 1.013 ± 0.0058 | 1.013 ± 0.0058 |
| CC(C)c1cc(-c2ccc(F)c3ccccc23)nc(N)n1 | 0.9813 ± 0.0081 | 0.9787 ± 0.005 | 0.991 ± 0.018 | 0.993 ± 0.013 | 0.984 ± 0.025 | 1.001 ± 0.0079 |
| COc1ccc(Cl)cc1NC(=O)Nc1cc(C)nc2ccccc12 | 1.01 and 1.02 | – | – | – | 1 and 1.01 | – |
| CNCc1ccc(C)c(NC(=O)c2ccc(Nc3nc(-c4ccccc4)c4ccccc4n3)cc2)c1 | 0.965 ± 0.017 | 0.939 ± 0.017 | 0.9953 ± 0.0021 | 0.959 ± 0.015 | 0.991 ± 0.0027 | 0.988 ± 0.011 |
| Cc1cc(Nc2ccc(NC(=O)c3ccc(Nc4ccnc5ccccc45)cc3)cc2)nc(N)n1 | 0.99 ± 0.017 | -0.000696 ± 0.0048 | 0.9783 ± 0.0035 | 0.492 ± 0.5 | 1.006 ± 0.0075 | 0.000819 ± 0.0006 |
| O=C(O)C=C1CCCc2ccccc2C1O (stereo unspecified) | 0.987 ± 0.012 | 0.948 ± 0.026 | 0.987 ± 0.02 | 0.994 ± 0.044 | 0.983 ± 0.0069 | 0.987 ± 0.01 |
| Cc1cc(Cn2cnc3c2C[C@@H](C(=O)O)N(C(=O)C(c2ccccc2)c2ccccc2)C3)ccc1N | 1.03 ± 0.01 | 1.01 ± 0.022 | 1.023 ± 0.0058 | 1.01 ± 0.014 | 1.027 ± 0.0058 | 1.02 |
| COc1cc2c(cc1C(F)(F)F)N(C(=O)Nc1cc(F)cc(-c3cccnc3)c1)CC2 | 0.994 ± 0.017 | 0.0391 ± 0.01 | 1.02 ± 0.01 | 0.903 ± 0.021 | 0.974 ± 0.028 | 0.00107 ± 0.00012 |
| Cn1ccc2cc3c(cc21)CCN3C(=O)Nc1cccnc1 | 1.02 ± 0.011 | 1.01 ± 0.018 | 1.05 ± 0.021 | 1.02 ± 0.017 | 1.03 ± 0.011 | 1.01 ± 0.01 |
| Cc1cc2c(cc1Cl)N(C(=O)Nc1cccc3ncccc13)CC2 | 0.985 ± 0.011 | 0.965 ± 0.015 | 1 ± 0.016 | 1.03 ± 0.084 | 0.9793 ± 0.0086 | 0.992 ± 0.007 |
| COc1ccc2cc(-c3nc(-c4ccc([S+](C)[O-])cc4)[nH]c3-c3ccncc3)ccc2c1 (stereo unspecified) [Tie2 kinase inhibitor] | 1 ± 0.016 | 1.002 ± 0.0072 | 0.992 ± 0.0087 | 1 ± 0.018 | 0.997 ± 0.0017 | 0.9943 ± 0.0098 |
| Cn1cc(C(=O)OCC2CCN(CCNS(C)(=O)=O)CC2)c2ccccc21 | 1.01 ± 0.01 | 0.997 ± 0.014 | 1.02 ± 0.011 | 1.03 ± 0.014 | 1.017 ± 0.0058 | 1.023 ± 0.0058 |
| CN1CCc2c(c3ccccc3n2Cc2ccc(C(=O)NO)cc2)C1 [Tubastatin A HCl] | 0.9623 ± 0.0086 | 0.859 ± 0.016 | 0.967 ± 0.0035 | 0.913 ± 0.025 | 0.999 ± 0.01 | 0.9903 ± 0.0042 |
| CN1CCc2c(c3ccccc3n2Cc2ccc(C(=O)NO)cc2)C1 [Tubastatin A] | 0.984 ± 0.013 | 0.983 ± 0.026 | 0.983 ± 0.023 | 1.01 ± 0.023 | 0.991 ± 0.011 | 0.9927 ± 0.0063 |
| NS(=O)(=O)c1cc(C(=O)O)c(NCc2ccco2)cc1Cl [Furosemide] | 1.002 ± 0.0076 | 0.9983 ± 0.0029 | 0.999 ± 0.011 | 0.995 ± 0.015 | 0.984 ± 0.002 | 0.9897 ± 0.0047 |
| OCC1OC(n2cnc3c(NCCc4ccccc4)ncnc32)C(O)C1O (stereo unspecified) [N6-2-Phenylethyladenosine] | 1.006 ± 0.0069 | 0.9327 ± 0.0083 | 0.852 ± 0.27 | 1 ± 0.017 | 0.993 ± 0.0062 | 1 ± 0.017 |
| N=C(N)NCCCCNC(=N)N [Arcaine sulfate] | 0.987 ± 0.012 | 0.994 ± 0.033 | 0.993 ± 0.0066 | 1.01 ± 0.038 | 0.987 ± 0.013 | 0.9957 ± 0.0045 |
| C=C1C(=O)O[C@@H](CCC)[C@@H]1C(=O)O [Butyrolactone 3] | 1 ± 0.013 | 1.02 ± 0.015 | 0.998 ± 0.013 | 1.017 ± 0.0082 | 0.996 ± 0.0046 | 1.001 ± 0.0075 |
| COc1ccc(Cn2ccc3ccc(C(=O)NO)cc32)cc1 | 0.959 ± 0.041 | 1.01 ± 0.029 | 0.923 ± 0.12 | 1.04 ± 0.04 | 0.9977 ± 0.004 | 1.002 ± 0.0076 |
| CCN(CC)Cc1ccc2cc(COC(=O)Nc3ccc(C(=O)NO)cc3)ccc2c1 [Givinostat (ITF2357)] | 0.726 ± 0.049 | 0.00151 ± 0.0022 | 1 ± 0.018 | 0.0193 ± 0.0045 | 0.139 ± 0.006 | 0.000221 ± 0.0011 |
| CCN(CC)CCNC(=O)c1ccc(NC(C)=O)cc1 [N-Acetylprocainamide hydrochloride] | 0.9787 ± 0.0049 | 0.974 ± 0.0099 | 0.9943 ± 0.0067 | 0.977 ± 0.027 | 0.9883 ± 0.0038 | 0.9807 ± 0.0087 |
